Reference: the OligoGym collection

target: CD27; assay: pooled miR-30 sensor sort-seq; sequence = guide strand; settings: shRNA

Sequence	sensor-assay potency score (higher = more potent)
TGAAAACAAGGAACATTCCAGA	-0.449
TTTGTTTGATCTATATTTCCTT	0.303
TTTCGCAGCAGGAAGTGTGTTT	0.0361
TAGCATGTGGGTCTTTCGCAGC	-0.998
TCTGGCAGCACAGCTTTCCCTG	-1.15
TGCAAGGATCACACTGAGCAGC	-1.06
TTTTCGGTAATCCTCCTGGATG	-1.32
TGGAAGAGGATCACACTCGGTG	-0.658
TCTATGCTGGTCACAGTCCTTC	-0.827
TTCTATGCTGGTCACAGTCCTT	-1.06
TATATTTCCTTCGTTGATGGAG	-0.211
TCACACTCGGTGCACTCCTTGT	-1.13
TGTAACGACAAGGCTCTGCAGG	-0.28
TTGATCTATATTTCCTTCGTTG	-0.282
ATCTATATTTCCTTCGTTGATG	-1.32
ATGCGAATAAAATCGGAGCTGC	-0.25
TTTCCTTCGTTGATGGAGGAAC	-0.814
TCACACTGAGCAGCCTTTCTAT	-1.13
